ChEMBL document CHEMBL3988442, “University of Dundee, Small-Polar-MMV Screening Library” (2021)
For some assays here: Potency and affinity values are given separately.

Key:
Set-up in all cases: scale not given: direction of the effect not stated beside the values
[1] = biological target: Protein translocase subunit SecA (Escherichia coli (strain K12)) (UniProt P10408); test: Assay to Identify E. coli SecA ATPase Inhibitors; type: functional; details: 30 µM
[2] = biological target: T1, Ubiquitin-activating enzyme e1, putative (Leishmania donovani (strain BPK282A1)) (UniProt E9BSI1); test: Leishmania donovani Ubiquitin Activating Enzyme (LdE1); type: functional; details: 30 µM
T1 sequence (whole entry): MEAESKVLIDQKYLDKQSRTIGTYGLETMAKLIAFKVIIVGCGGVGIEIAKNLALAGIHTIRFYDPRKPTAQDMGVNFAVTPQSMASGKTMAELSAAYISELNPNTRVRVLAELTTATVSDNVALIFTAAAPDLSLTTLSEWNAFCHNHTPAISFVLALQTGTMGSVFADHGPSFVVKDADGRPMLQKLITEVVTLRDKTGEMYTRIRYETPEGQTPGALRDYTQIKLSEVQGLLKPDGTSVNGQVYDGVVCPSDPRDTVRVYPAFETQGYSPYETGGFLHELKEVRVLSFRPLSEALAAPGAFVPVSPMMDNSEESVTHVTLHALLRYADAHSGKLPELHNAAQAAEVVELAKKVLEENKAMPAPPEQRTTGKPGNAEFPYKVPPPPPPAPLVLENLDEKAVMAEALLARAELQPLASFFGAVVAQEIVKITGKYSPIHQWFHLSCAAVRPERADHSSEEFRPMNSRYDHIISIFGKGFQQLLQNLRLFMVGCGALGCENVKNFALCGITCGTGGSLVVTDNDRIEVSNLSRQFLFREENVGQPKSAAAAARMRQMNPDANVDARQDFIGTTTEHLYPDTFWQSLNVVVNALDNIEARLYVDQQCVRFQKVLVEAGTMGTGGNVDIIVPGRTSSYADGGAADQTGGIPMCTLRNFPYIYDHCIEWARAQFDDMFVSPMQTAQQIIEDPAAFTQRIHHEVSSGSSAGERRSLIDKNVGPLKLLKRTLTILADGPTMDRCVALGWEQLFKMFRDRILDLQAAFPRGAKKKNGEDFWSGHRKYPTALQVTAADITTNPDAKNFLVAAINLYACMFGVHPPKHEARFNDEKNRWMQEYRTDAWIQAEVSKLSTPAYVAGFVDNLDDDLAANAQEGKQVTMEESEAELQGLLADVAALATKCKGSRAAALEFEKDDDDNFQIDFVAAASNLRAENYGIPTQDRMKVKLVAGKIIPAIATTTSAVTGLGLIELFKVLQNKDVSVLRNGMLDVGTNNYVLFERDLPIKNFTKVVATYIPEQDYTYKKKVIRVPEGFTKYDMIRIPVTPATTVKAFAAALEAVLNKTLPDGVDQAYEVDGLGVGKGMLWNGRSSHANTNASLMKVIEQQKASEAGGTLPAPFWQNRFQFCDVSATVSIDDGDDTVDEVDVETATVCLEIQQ

[3] = biological target: AMP-activated protein kinase, AMPK (Homo sapiens) (UniProt P54646+O43741+P54619+Q9UGJ0+Q9Y478+Q13131+Q9UGI9); test: AMP-dependent Kinase enzyme assay. An in vitro enzyme assay that detects ADP turnover that is directly proportional to AMPK activity. This uses naive AMPK that is activated during the assay with MK-8722; type: functional; details: 30 µM
[4] = biological target: Sialic acid-binding Ig-like lectin 9 (Homo sapiens) (UniProt Q9Y336); test: Hs-Siglec9 ALPHAscreen SOP 20170721; details: 10 µM
Sialic acid-binding Ig-like lectin 9 (Homo sapiens), sequence (Q9Y336 whole entry): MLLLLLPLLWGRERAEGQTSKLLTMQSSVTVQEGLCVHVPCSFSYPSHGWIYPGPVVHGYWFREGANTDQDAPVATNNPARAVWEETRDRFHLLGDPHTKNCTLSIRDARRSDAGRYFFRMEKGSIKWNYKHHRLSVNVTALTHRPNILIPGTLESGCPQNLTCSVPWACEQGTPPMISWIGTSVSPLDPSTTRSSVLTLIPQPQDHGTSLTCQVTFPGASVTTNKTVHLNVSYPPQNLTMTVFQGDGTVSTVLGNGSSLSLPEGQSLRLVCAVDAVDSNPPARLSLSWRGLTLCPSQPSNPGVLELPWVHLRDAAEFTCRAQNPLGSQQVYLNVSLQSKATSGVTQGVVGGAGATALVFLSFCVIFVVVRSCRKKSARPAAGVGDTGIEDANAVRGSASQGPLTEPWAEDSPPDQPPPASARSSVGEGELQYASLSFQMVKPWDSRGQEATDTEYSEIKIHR

Trypanosoma cruzi = test: Trypanosoma cruzi phosphomannomutase and mannose-1-phosphate guanylyltransferase assay; type: functional; details: 10 µM
[5] = biological target: T2, Arginase-2, mitochondrial (Homo sapiens) (UniProt P78540); test: in vitro enzyme assay to detect the production of urea directly proportional to the activity of Arginase II; type: functional; details: 33.3 µM; note: in the data most compounds retested in dose-response had high values
T2 sequence (whole entry): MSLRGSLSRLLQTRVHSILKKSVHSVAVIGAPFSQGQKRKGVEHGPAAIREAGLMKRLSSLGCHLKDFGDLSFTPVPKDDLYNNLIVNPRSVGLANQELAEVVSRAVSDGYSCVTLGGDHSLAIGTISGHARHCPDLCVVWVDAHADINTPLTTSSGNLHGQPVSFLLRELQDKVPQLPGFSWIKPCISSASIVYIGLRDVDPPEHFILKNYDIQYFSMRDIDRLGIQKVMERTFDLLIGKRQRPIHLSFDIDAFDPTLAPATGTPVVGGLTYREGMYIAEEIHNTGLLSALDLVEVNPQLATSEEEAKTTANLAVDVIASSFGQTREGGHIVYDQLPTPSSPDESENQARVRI

[6] = biological target: T3, Proteasome subunit beta (Trypanosoma cruzi) (UniProt O96673); test: Trypanosoma cruzi proteasome chymotrypsin-like activity (TcProtChymo) assay.; note: in the data most compounds retested in dose-response had high values; type: functional; details: 9.37 µM
T3 sequence (whole entry): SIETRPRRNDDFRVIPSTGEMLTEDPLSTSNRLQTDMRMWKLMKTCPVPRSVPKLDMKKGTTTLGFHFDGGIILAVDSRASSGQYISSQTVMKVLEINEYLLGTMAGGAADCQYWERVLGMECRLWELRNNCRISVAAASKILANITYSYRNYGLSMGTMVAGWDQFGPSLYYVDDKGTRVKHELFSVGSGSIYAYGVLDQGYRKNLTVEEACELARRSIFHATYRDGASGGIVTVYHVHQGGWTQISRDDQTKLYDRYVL

Homo sapiens = organism: Homo sapiens; test: To identify inhibition of the IFN signalling (Jak-Stat) pathway via expression of an eGFP reporter gene under the control of an IFN-stimulated response element (ISRE) containing MxA promoter.; type: functional; details: 30 µM
[7] = biological target: T4, Tyrosyl-tRNA synthetase, putative (Trypanosoma cruzi (strain CL Brener)) (UniProt Q4DSP6); test: Trypanosoma cruzi tyrosyl tRNA synthetase (TcYRS) _High Tyrosine SOP; type: functional; details: 30 µM; note: in the data most compounds retested in dose-response had high values
T4 sequence (whole entry): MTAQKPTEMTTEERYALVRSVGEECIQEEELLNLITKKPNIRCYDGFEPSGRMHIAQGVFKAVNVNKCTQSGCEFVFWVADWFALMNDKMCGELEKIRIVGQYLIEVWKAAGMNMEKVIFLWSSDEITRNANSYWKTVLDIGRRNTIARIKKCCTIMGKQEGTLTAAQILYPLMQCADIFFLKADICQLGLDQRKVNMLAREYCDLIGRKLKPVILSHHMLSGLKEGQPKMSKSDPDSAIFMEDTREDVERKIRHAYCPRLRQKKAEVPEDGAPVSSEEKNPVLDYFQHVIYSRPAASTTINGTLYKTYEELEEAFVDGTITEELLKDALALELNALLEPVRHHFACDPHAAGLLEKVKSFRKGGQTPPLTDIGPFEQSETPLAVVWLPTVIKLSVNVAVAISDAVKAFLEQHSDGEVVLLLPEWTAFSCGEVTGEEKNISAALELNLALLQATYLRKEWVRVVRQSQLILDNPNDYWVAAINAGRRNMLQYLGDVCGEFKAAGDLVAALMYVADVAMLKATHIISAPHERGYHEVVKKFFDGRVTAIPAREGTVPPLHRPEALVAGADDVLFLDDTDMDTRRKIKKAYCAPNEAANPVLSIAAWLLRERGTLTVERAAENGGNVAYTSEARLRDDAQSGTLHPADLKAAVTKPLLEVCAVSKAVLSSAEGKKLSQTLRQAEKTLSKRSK

[8] = biological target: T4, Tyrosyl-tRNA synthetase, putative (Trypanosoma cruzi (strain CL Brener)); test: Trypanosoma cruzi tyrosyl tRNA synthetase (TcYRS) SOP; type: functional; details: 30 µM
[9] = biological target: Chromo domain-containing protein 1 (Saccharomyces cerevisiae (strain ATCC 204508 / S288c) (Baker's yeast)) (UniProt P32657); test: ScCHD-1 Enzyme Inhibition Assay; type: functional; details: 30 µM; note: in the data most compounds retested in dose-response had high values
Chromo domain-containing protein 1 (Saccharomyces cerevisiae (strain ATCC 204508 / S288c) (Baker's yeast)), sequence (P32657 whole entry, the tested form may be a part): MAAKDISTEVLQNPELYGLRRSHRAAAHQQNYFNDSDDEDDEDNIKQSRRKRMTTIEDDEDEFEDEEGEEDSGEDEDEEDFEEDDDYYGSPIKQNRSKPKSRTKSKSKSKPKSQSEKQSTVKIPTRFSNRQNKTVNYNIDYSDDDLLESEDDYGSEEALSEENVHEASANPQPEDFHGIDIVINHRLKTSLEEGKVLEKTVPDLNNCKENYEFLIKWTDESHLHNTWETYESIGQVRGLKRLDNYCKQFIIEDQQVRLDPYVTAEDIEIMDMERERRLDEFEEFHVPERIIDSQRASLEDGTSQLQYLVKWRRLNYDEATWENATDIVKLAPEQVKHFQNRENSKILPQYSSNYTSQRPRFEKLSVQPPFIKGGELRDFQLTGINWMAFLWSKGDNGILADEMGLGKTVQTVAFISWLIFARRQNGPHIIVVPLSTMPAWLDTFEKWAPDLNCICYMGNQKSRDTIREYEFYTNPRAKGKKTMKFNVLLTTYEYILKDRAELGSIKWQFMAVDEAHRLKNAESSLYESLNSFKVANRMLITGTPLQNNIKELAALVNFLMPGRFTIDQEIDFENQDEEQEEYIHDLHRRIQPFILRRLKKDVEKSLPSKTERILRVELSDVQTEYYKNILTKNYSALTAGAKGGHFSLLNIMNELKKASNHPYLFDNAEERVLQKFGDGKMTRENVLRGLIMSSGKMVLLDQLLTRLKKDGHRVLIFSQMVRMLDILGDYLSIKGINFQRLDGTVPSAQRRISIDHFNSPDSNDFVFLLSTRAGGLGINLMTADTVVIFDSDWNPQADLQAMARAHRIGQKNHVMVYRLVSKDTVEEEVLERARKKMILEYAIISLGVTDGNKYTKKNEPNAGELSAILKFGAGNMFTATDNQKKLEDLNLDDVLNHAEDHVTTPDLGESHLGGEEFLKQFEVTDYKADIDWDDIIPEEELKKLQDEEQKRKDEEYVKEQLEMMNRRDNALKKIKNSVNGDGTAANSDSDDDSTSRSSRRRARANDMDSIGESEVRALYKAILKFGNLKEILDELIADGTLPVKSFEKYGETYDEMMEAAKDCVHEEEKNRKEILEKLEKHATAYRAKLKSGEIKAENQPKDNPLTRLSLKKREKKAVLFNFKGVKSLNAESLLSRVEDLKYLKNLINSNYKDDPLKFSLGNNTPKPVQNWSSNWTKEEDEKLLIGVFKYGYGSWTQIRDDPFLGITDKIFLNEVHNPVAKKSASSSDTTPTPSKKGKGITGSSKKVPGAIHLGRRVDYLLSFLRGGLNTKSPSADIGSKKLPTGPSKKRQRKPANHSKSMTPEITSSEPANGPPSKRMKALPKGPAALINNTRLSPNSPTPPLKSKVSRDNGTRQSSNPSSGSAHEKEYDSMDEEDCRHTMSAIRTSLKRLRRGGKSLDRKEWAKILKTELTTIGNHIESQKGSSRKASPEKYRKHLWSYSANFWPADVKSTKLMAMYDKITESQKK

Protein translocase subunit SecA (Escherichia coli (strain K12)), sequence (P10408 whole entry): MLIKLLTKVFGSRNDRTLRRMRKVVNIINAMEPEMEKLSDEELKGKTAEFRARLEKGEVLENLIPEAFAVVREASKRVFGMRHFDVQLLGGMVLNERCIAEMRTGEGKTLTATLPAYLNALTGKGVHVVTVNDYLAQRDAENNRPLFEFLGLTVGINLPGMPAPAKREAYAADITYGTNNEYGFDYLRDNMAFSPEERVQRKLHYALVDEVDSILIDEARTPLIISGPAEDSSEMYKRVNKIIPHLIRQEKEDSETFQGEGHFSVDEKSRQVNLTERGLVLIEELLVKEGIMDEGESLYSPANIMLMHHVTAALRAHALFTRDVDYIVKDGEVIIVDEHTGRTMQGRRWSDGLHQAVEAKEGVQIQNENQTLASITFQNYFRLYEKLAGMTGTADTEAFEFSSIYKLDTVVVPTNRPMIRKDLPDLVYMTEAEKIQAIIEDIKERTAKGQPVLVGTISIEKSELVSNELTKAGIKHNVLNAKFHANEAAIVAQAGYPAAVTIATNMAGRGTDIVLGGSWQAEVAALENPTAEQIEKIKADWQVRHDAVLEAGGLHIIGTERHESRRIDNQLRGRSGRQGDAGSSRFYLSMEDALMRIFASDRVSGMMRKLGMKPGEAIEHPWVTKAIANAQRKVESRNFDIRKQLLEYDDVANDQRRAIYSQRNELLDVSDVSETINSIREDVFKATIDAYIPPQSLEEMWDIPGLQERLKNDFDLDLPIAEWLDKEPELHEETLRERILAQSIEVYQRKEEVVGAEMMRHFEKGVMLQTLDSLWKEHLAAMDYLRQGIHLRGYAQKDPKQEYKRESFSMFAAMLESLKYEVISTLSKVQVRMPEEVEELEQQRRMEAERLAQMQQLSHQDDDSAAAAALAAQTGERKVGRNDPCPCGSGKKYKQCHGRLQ

Row | Structure (SMILES) | Percent Effect [1] | Percent Effect [2] | Percent Effect [3] | Percent Effect [4] | Percent Effect (Trypanosoma cruzi) | Percent Effect [5] | Percent Effect [6] | Percent Effect (Homo sapiens) | Percent Effect [7] | Percent Effect [8] | Percent Effect [9]
1 | O=C(Cc1ccsc1)N1CCn2cc(CN3CCCC3)nc2C1 | -1.1% | 8.22% | -4.43% | 11.5% | 8.33% | -9.98% | 20.1% | -16% | 14.6% | 23.5% | -4.19%
2 | O=C(NC[C@]12COC[C@H]1CN(C1CCOCC1)C2)c1ccco1 | -5.25% | 10.7% | 4.78% | -6.09% | -2.17% | 8.16% | 12.8% | 5.24% | 9.57% | 8.97% | 0.371%
3 | Cc1nn(C)c(N2CCOCC2)c1CNC(c1cccs1)C(C)C (configuration not stated) | -2.38% | 21.1% | -9.37% | -0.827% | 1.59% | 1.8% | 12.6% | -16.1% | 10.3% | 28.4% | -6.09%
4 | CCc1nnc2n1CCN(C(=O)c1ccc(C(F)(F)F)nc1C)C2 | -6.11% | 20.2% | -4.83% | 14.3% | 5.95% | -6.08% | 9.09% | -2.36% | 2.46% | 16.5% | -8.19%
5 | N#Cc1ccc(C(=O)N2CCn3c(Cn4cccn4)cnc3C2)cc1 | -4.62% | 2.67% | 0.576% | 1.75% | -3.86% | -57.5% | 5.98% | -6.78% | 2.08% | 7.5% | -3.56%
6 | CC(C)n1c(C2CCCN(CCS(C)(=O)=O)C2)nc2ccccc21 (configuration not stated) | -2.02% | 8.11% | 1.95% | -0.0156% | 0.586% | 13.8% | 7.69% | -5.65% | 5.94% | 8.54% | -2.93%
7 | Cn1ccc(C(=O)N2CCC(Cc3cccc4cccnc34)C2)n1 (configuration not stated) | -2.61% | 9.46% | 13.5% | 3.85% | -5.73% | -2.09% | 4.68% | 16.3% | 5.38% | 6.49% | 0.402%
8 | CCc1nc2ccccc2c(=O)n1CC1(O)CCN(S(C)(=O)=O)CC1 | -1.91% | 17.6% | 10.4% | 9.5% | 1.58% | 7.66% | 10.8% | 17.4% | 5.38% | 14.3% | -11.7%
9 | CCOC1CCCN(C(=O)c2cnc3c(cnn3C3CCCC3)c2)C1 (configuration not stated) | -4.83% | 0% | 2.09% | 0.582% | -2.93% | -2.66% | -2.38% | 24.1% | 1.48% | -8.86% | -4.24%
10 | Cc1c[nH]nc1C1CCN(S(=O)(=O)N(C)C)CC1 | -3.15% | 1.35% | -2.65% | 1.12% | -7.12% | -1.16% | -3.59% | 9.82% | 2.15% | 6.49% | -2.55%
11 | O=C(CCCc1ccc(F)cc1)N1C[C@@H](CN2CCOCC2)[C@@H](CO)C1 | -3.25% | 8.22% | -1.01% | -3.8% | -1.57% | 1.82% | 13.7% | -3.47% | 7.53% | 12.5% | -5.62%
12 | CS(=O)(=O)NCC1CCCCN1C(=O)Nc1cccnc1N1CCCC1 (configuration not stated) | -15.1% | 13.2% | -38% | 3.6% | 7.89% | 0% | 8.92% | 2.36% | 5.32% | 13% | -19.9%
13 | Cc1noc(CCCC(=O)NC(C)c2cccnc2)n1 (configuration not stated) | 0.699% | 13.2% | 0.237% | 0.605% | -5.83% | 5.75% | 8.86% | 21.4% | 8.33% | 12.2% | -6.49%
14 | Cn1cc(NC(=O)Cn2c(CS(C)(=O)=O)nc3ccccc32)cn1 | -2.27% | 7.89% | 3.88% | 2.76% | 0.0974% | -1.18% | 12.6% | -13.6% | 3.19% | 13% | -3.67%
15 | Cc1noc(C)c1CNC(=O)N1CCC(CO)CC1 | -1.26% | 13.7% | -4.05% | 6.04% | 2.18% | -1.2% | 7.62% | 23.9% | 7.29% | 16.1% | -0.505%
16 | O=C(COc1coc(CN2CCCCCC2)cc1=O)c1ccccc1 | -5.87% | -7.89% | -1.88% | -6.78% | -3.6% | -1.18% | 9.49% | -1.04% | 3.19% | 0% | 72.3%
17 | COc1ccc(C)cc1S(=O)(=O)NCC(c1cccn1C)N(C)C (configuration not stated) | -6.79% | 8.22% | -12.1% | 2.18% | -5.49% | 1.36% | 12.2% | 6.68% | 5.38% | 10% | 104%
18 | Cc1nnc([C@@H]2CC[C@@H]3[C@@H](CCN3S(=O)(=O)c3cccnc3)O2)o1 | -6.5% | 10.8% | 7.11% | -2.36% | -1.07% | 6.05% | 15.7% | -6.25% | 15.1% | 12.8% | -1.2%
19 | COCCNc1nc2c(c(NCc3ccncc3)n1)CCNCC2 | 1.06% | 0% | -4.61% | 0.0545% | 3.28% | -3.81% | 13.8% | 5.66% | 5.82% | 7.32% | -2.76%
20 | CCc1nc(NCC(=O)N2CCOCC2)c2c(n1)c(C)nn2CC | -2.78% | 6.67% | 0.5% | 7.26% | -6.09% | -6.87% | 10.7% | -5.15% | 2.12% | 5.13% | -5.78%
21 | Cc1cccc(CN2C[C@H]3OC(=O)N(CCCN4CCOCC4)[C@H]3C2)n1 | -5.71% | 5.33% | 0.534% | 17% | 0.682% | 2.08% | 11.9% | 2.81% | 10.4% | 16.1% | -8.08%
22 | O=C(Cc1ccsc1)N1CCC(n2nc(-c3ccco3)ccc2=O)CC1 | -7.59% | 6.76% | 16.2% | 33.6% | -2.17% | -4.41% | 13.9% | -0.185% | 9.68% | 6.49% | -13.4%
